GAA850 FXN act: FXN promoter activators, primary screen, cell-based, luciferase luminescence, HEK293 lucGAA850; hit rate 0.56% among 360,000; HEK293 lucGAA850 FXN promoter luciferase reporter, 24 h; percent of 10 µM SAHA response; activation, % at 6 µM;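 active = activation above the average of all compounds screened plus 3 SD, cutoff fixed separately per campaign, cut at about 7.5% in these data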
AHR activator: AHR activators, primary screen, cell-based, luminescence, luciferase reporter, human; AHR-responsive luciferase reporter cells; activation, % at 5 µM; hit rate 2.5% among 320,000; AID 2796, 2010; in the data active = activation above about 47%
Target sequence (P35869 whole entry, looked up): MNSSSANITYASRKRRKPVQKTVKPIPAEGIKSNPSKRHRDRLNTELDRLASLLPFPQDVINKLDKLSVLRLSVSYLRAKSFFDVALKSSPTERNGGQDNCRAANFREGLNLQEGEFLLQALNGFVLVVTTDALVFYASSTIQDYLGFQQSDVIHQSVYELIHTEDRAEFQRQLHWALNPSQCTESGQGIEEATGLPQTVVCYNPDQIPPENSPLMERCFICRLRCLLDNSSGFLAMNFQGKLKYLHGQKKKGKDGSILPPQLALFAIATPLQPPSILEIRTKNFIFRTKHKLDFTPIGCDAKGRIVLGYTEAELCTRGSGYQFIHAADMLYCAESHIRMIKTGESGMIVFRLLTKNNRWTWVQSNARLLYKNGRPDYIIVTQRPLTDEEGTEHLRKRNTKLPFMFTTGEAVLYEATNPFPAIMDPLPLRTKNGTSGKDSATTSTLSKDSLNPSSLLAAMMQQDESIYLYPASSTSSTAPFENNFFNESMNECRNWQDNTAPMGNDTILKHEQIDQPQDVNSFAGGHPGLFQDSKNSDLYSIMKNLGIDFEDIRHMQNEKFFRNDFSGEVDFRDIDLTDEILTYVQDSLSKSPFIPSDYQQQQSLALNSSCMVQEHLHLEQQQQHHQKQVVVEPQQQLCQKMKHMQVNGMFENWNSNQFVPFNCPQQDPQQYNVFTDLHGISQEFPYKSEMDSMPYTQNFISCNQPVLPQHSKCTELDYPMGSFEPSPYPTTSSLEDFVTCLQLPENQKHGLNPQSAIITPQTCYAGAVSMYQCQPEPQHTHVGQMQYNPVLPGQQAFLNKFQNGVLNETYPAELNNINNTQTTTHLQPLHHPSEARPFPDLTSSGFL
HSF1 inhib: HSF1 inhibitors in luciferase reporter cells, primary screen, cell-based, NIH3T3, luminescence; hit rate 0.77% among 300,000; activity change, negative = inhibition, % at 7.5 µM (by protocol); NIH3T3-HGL HSE-luciferase, MG132-induced, luminescence 8 h; stronger effect = lower value;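 active = more than half of replicate wells show activity change below -50%, luminescence cut by over half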;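 also: luciferase reports HSF-1 transcriptional activity via heat shock element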
HSF1 activator: HSF-1 activators, primary screen, NIH3T3-HGL cells, MG132 stress, luminescence, single point. NIH3T3-HGL HSF-1 luciferase reporter, 8 h; 100% = twice DMSO control signal. activation, % at 9 µM. hit rate 1.7% among 300,000. AID 504408, 2011;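 active = mean replicate activation of at least 50% with a set share of replicates each reaching 50%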
Of the large screens only hits and unclear results are named; the others gave an inactive call. Shown are actives, neighbours in structure and some others; about 4.6% of the full set was active somewhere.

O=C(CCC(=O)Nc1ccc(Cl)cc1Cl)NNC(=O)Nc1ccccc1	none
O=C(Cc1c(F)cccc1Cl)Nc1nc2ccccc2s1	HSF1 activator 62
COc1ccc(CCNc2oc(-c3ccc(C)cc3)nc2C#N)cc1OC	AHR activator 69
COc1ccc(-c2ccc(-c3noc(-c4ccccc4OC)n3)c(OC)n2)cc1	none
Clc1cccc(Cl)c1CSc1cc2c(nn1)-c1ccccc1CC2	none
COc1ccc(C(=O)CSc2nccn2C)cc1	none
O=C(CSc1ncnc2c1nnn2Cc1ccc(F)cc1)NC1CCCCC1	none
COc1cc(C(=O)CSc2nccn2C)cc(OC)c1OC	AHR activator 47
CC(=O)Nc1c(Cl)n(C(C)=O)c2ccccc12	none
CCC(=O)n1nc(-c2cccnc2)nc1NCc1cccs1	HSF1 inhib -90.7
O=C(Nc1ccc(Cl)cc1)Nc1ccc2c(c1)OCO2	AHR activator 59
COc1ccc(N2CCN(C(=O)COC(=O)c3ccc(Cl)nc3)CC2)cc1	none (no result: HSF1 inhib, HSF1 activator)
Cc1ccc(/C=C2\OC(=O)c3ccccc32)cc1	HSF1 activator 59
CCCCn1c(SCC(=O)Nc2ccc3c(c2)CCC3)nc2ccccc2c1=O	none
CC1(C)Nc2ccccc2C(=O)N1c1ccc(Br)cc1	AHR activator 59.0
O=C(CCC1CC(=O)Nc2ccccc21)NCc1cccnc1 (centres undefined)	none
CCC1C(=O)N=C(SCC(=O)Nc2ccc(Br)cn2)NC1=O (centres undefined)	none
COc1ccc(C(=O)NCCSCc2ccccc2C)cc1	none
O=C(c1ccco1)N1CCN(C(c2ccccc2F)c2nnnn2CC2CCCO2)CC1 (centres undefined)	none (no result: HSF1 inhib, HSF1 activator)
O=C(CSc1nnc(-c2cccc(S(=O)(=O)N3CCOCC3)c2)n1C1CCCCCC1)NCc1ccccc1	none
CCOc1ccc(Br)cc1C(=O)N/N=C/c1c[nH]c2ccccc12	AHR activator 47
OCCN(CCO)Cc1ccc(Br)cc1	AHR activator 63.2
O=C(Nc1ccc(Cc2ccncc2)cc1)c1ccc([N+](=O)[O-])o1	HSF1 activator 144
CN(C)c1ccc(C(=O)NCCCSc2ccccc2)cc1	none
CCn1nc(C)c(/C=N/NC(=O)c2ccoc2C)c1C	none
CC(=O)n1nc(-c2ccccc2)cc1-c1ccccc1	AHR activator 58
Cc1cc(C)c2ccc3c(C)c(C)nc3c2[nH]1	AHR activator 68 (no result: HSF1 inhib, HSF1 activator)
CC(C)(Oc1ccc(Cl)cc1)C(=O)N1CCN(c2ccccn2)CC1	none
O=c1c(O)c(-c2ccc3c(c2)OCO3)oc2ccccc12	AHR activator 69
Cc1[nH]n(C(N)=S)c(=O)c1N=Nc1cc(-c2ccc(Br)cc2)[nH]n1	AHR activator 55
O=S(=O)(c1ccccc1)N1CCN(c2ccnc3cc(Cl)ccc23)CC1	none
CC(c1ccon1)N(C)Cc1cn[nH]c1-c1ccc(-c2ccccc2)cc1 (centres undefined)	AHR activator 61
CN1CCN(C(=O)c2cc([N+](=O)[O-])cc([N+](=O)[O-])c2)CC1	HSF1 inhib -64
Oc1ccc(Cl)cc1C=Nc1ccc2c3c(cccc13)CC2	AHR activator 49
Cc1nnc(SCC(=O)NC(=O)NC(C)(C)C)n1N	none
COc1ccccc1C(=O)n1nc(-c2ccc(Cl)cc2)nc1N	none
O=C1c2ccccc2C(Nc2ccccc2)N1c1ccc(Cl)cn1 (centres undefined)	none (no result: AHR activator, HSF1 inhib, HSF1 activator)
COCCn1c(C)cc(/C=C2/SC(=O)N(CC(=O)N3CCCC3)C2=O)c1C	none
CC(C)(C)c1ccc(/C=N/Nc2cccc(C(=O)O)c2)cc1	HSF1 inhib -57
COc1cc2ccccc2cc1C(=O)Nc1ccc(Br)cn1	none (no result: AHR activator)
O=C(N/N=C/c1ccc(F)cc1)c1cc(-c2ccc3c(c2)OCO3)n[nH]1	none
CCc1ccc(NC(=O)CSC2=C(C#N)C(c3ccc4c(c3)OCO4)CC(=O)N2)cc1 (centres undefined)	HSF1 activator 64
Cc1ccc(Nc2nc(N)nc(CCl)n2)c(C)c1	HSF1 inhib -63
CCCCCCn1c(=O)[nH]c2c(c1=O)CCC2	none
COc1ccc(-n2c(C)nc(=O)c(-c3ccccc3)c2C)cc1	none (no result: HSF1 inhib, HSF1 activator)
COc1cccc(CN2CCN(Cc3cccn3-c3cccnc3)CC2CCO)c1 (centres undefined)	HSF1 activator 56
C=C1CCC[C@]2(C)C[C@H]3OC(=O)C(CNC(C)CC)[C@H]3CC12 (some centres undefined)	none
NC(=O)N1CCC2(CC1)NC(=O)N(c1ccccc1)N2	none
Cc1cccnc1NC(=S)NC(=O)/C=C/c1ccco1	HSF1 activator inconclusive
CC(CN1CCOCC1)OC(=O)C(C)(c1ccccc1)c1ccccc1 (centres undefined)	none
COc1ccc(CCNc2oc(COc3ccc(Br)cc3)nc2C#N)cc1OC	HSF1 activator 56
CCCCc1ccc(NC(=O)C2CCCO2)cc1 (centres undefined)	HSF1 activator 63
CCOC(=O)CSc1cc(C(F)(F)F)nc(-c2ccccn2)n1	none
O=C(c1cccs1)n1nc(-c2ccco2)nc1SCc1ccccc1	HSF1 inhib -53.6 (no result: GAA850 FXN act)
Cn1cccc1C(=O)OCC(=O)NCCCc1ccccc1	none (no result: HSF1 inhib, HSF1 activator)
O=[N+]([O-])c1ccc(N/N=C/c2c[nH]c3ccccc23)cc1	HSF1 activator 155
COc1ccc(OC)c(CNC(=O)COc2cc(=O)n(C)c3ccccc23)c1	AHR activator 57
Cc1ccc(/C(N)=N/OC(=O)c2ccco2)cc1	HSF1 activator 55
O=C1Cc2ccccc2C(=O)N1c1ccccc1	none
CCOc1ccc(-c2cn(-c3ccc(OC)cc3)c(SC)n2)cc1	HSF1 activator 61.7
CCCCn1nc(C(=O)Nc2ccc3c(c2)OCO3)c2ccccc2c1=O	none (no result: HSF1 inhib, HSF1 activator)
Fc1ccc(OCc2nc(-c3cccs3)no2)cc1	HSF1 activator 65
CC(C)CCN1CCN(Cc2cccn2-c2cccnc2)CC1CCO (centres undefined)	none
O=C(N/N=C/c1ccc([N+](=O)[O-])cc1)c1cccs1	none
Cc1csc(SCC(=O)Nc2cc(S(=O)(=O)N3CCCC3)ccc2Cl)n1	HSF1 inhib -54
CCOC(=O)n1c(SCC(N)=O)nc2ccccc21	HSF1 inhib -65
COc1ccc2nc(COC(=O)c3cccc([N+](=O)[O-])c3)c(C(C)=O)[n+]([O-])c2c1	none
CCCCCn1c(=N)n(CC(O)COc2ccccc2OC)c2ccccc21 (centres undefined)	AHR activator 48.8
Cc1cc2nc(N3CCN(C(=O)c4ccco4)CC3)sc2cc1C	none
CC(C)(C)C(=O)O/N=C(\N)c1c(Cl)cccc1Cl	none
Cc1nn(-c2ccccc2)c(C)c1/C=N/NC(=O)c1cc(-c2ccccc2)n[nH]1	AHR activator 48
COC(=O)CNC(c1ccccc1)c1cc(Br)ccc1N (centres undefined)	HSF1 activator 74

Screening results: PubChem, several laboratories
